# Assay outcomes as filed in PubChem.
# An excerpt weighted towards active compounds, which were near 8.1% of everything screened.
# KB-3-1 cytotox: KB-3-1 parental cell cytotoxicity. Potency, µM (titrated, usually from 46.1 µM), actives largely listed as cytotoxic. hit rate 1.4% among 400,000. KB-3-1 viability, CellTiter-Glo ATP luminescence, 72 h; note: % is set by controls: 0 for no effect and ±100 for the full control effect; nearly all actives have a fitted effect of over 60% in size
#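 Luminescent ATP read-out (CellTiter-Glo) measures survival of drug-naive KB-3-1 cells after 72 h compound exposure at 37 °C. Titration series was screened from lowest to highest concentration, with DMSO vehicle plates as background controls.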
# KB-V1 cytotox: KB-V1 MDR subline cytotoxicity. hit rate 3.4% among 400,000. AID 1347076. KB-V1 MDR cells viability, CellTiter-Glo, 72 h. Potency, µM (doses to about 46.1 µM), hits mostly cytotoxic; note: % is set by controls: 0 for no effect and ±100 for the full control effect; nearly all actives have a fitted effect of over 60% in size
#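 KB-V1 MDR subline cells in DMEM (phenol-red free, 10% FBS) exposed to compounds in qHTS concentration series for 72 h at 37 degrees C. Viability read by CellTiter-Glo luminescence; concentration-effect curves fitted after normalization and correction.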
# ELG1 DNA repair: inhibitors of ELG1-dependent DNA repair in HEK293T cells | AID 504467 | hit rate 2.3% among 330,000 | Potency, µM (doses to about 46.1 µM), without a hit: at the highest dose activity change, negative = inhibition, most hits filed as inhibitors | HEK293T ELG1-luciferase reporter, luminescence, 16 h; DNA damage induced by 5-fluorouridine; note: % is set by controls: 0 for no effect and ±100 for the full control effect; nearly all actives have a fitted effect of over 55% in size
#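 HEK293T cells expressing luciferase-tagged ELG1 (2,000/well) received 5-Fluorouridine plus compound or DMSO for 16 hr at 37 °C. Luciferase was read by ONE-Glo luminescence after 30 min at room temperature.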
# MCF10A rereplic: inducers of DNA re-replication in MCF 10A breast cells; Potency, µM (doses to about 46.1 µM), inactives show top-dose activity, positive = re-replication, most hits filed as activators; hit rate 2.9% among 350,000; MCF 10A DNA re-replication, Hoechst nuclear intensity, 48 h; AID 624296; note: % of control where 0% means no effect; nearly all actives have a fitted effect of over 50% in size
# SW480 rereplic: inducers of DNA re-replication in SW480 colon cancer cells; SW480 DNA re-replication, Hoechst DNA content imaging, 48 h; Potency, µM (highest dose often 46.1 µM), without a hit: at the top dose re-replication activation, usual class: activators; hit rate 1.8% among 340,000; AID 624297; note: % of control where 0% means no effect; nearly all actives have a fitted effect of over 55% in size
#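 Treated cells incubate 48 hr (37 C, 5% CO2), are stained 40 min with Hoechst, and nuclear fluorescence is enumerated; a rise in nuclei with high DNA signal marks re-replication.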
# * = called active by the depositor; i = inactive; ? = inconclusive; . = not tested or not shown; [ ] = another dose, or the depositor's remark. Calls come from the whole dose curve; as a rule, active = well fitted curve in the direction sought with a large enough effect; inconclusive = small, poorly fitted or top-dose-only effect, or another doubt; inactive = no such curve, though single readings can be large; an effect the other way counts as inactive or inconclusive. Potency is the fitted concentration of half-maximal effect.
SMILES,KB-3-1 cytotox,KB-V1 cytotox,ELG1 DNA repair,MCF10A rereplic,SW480 rereplic
NC(=O)N/N=C/c1sc(N2CCCCC2)nc1-c1cccs1,i,?,.,23µM*,21µM*
Cn1ncc2c(N3CCN(c4ccccc4F)CC3)ncnc21,i,?,-20%,2%,1%
Cc1noc2ncnc(Sc3ccc(Cl)cc3)c12,?,i,.,12µM*,?
N#Cc1cc(NC(=O)c2ccc(F)cc2)c(=O)n2c1[nH]c1ccccc12,.,.,6.5µM*,.,.
O=C(COc1ccccc1Cl)Nc1cccc(S(=O)(=O)N2CCCC2)c1,i,i,?,?,-14%
Cc1ccc2c(c1)c1c3n2CCN[C@H]3CCC1,.,.,.,?,-4%
CN(C(=O)c1ccc2c(c1)OCCO2)c1c(N)n(Cc2ccccc2)c(=O)[nH]c1=O,i,i,-2%,-1%,?
COc1ccc(OC)c(/C=C/C(=O)OCC(=O)NCc2ccccc2)c1,i,i,-12%,1%,1%
CCN(CC)CCNC(=O)c1ccc(NC(=O)c2ccc(-n3cncn3)c([N+](=O)[O-])c2)cc1,i,?,.,.,.
COCCCn1c(=N)c(C(=O)NCC2CCCO2)cc2c(=O)n3cc(C)ccc3nc21 (configuration not stated),i,?,.,.,.
O=S1(=O)C=C(Sc2nc3ccccc3s2)c2ccccc21,2.3µM*,?,?,2.9µM*,?
CC1CCCN(C(=O)c2ccc3ncsc3c2)C1 (configuration not stated),i,i,?,9%,3.7µM*
O=C(Nc1ccccc1C(F)(F)F)N1CCN(c2ccc3nncn3n2)CC1,i,i,0%,16%,-13%
COc1ccc(-c2ccc(C(=O)NCc3ccc(C(F)(F)F)cc3)c3occc23)c(C)c1,i,i,.,.,.
CS(=O)(=O)N(CC(=O)N/N=C/c1cc2c(cc1Br)OCO2)c1ccccc1Br,?,18µM*,-27%,1%,-6%
COc1ccc(CN(C)S(=O)(=O)c2c(C)noc2C)cc1OC,i,18µM*,2%,3%,-2%
CCN(CC)S(=O)(=O)c1ccc2c(c1)N(CC(=O)Nc1c(C)cc(C)cc1C)C(=O)C1CCCN21 (configuration not stated),i,i,.,.,.
COc1cccc(CN(C)c2nc(-c3cccs3)nc3ccccc23)c1,i,?,?,?,?
COc1cccc2sc(Nc3nc(-c4ccncc4)cs3)nc12,5.8µM*,8.2µM*,?,21µM*,?
COc1cc(C(=O)OCC#N)ccc1OCc1c(C)noc1C,?,?,?,4.1µM*,10µM*
COc1ccc(-c2csc(NC(=S)NC(=O)/C=C/c3ccco3)n2)cc1Br,5.2µM*,4.1µM*,14%,?,?
Oc1c(C(Nc2cccnc2)c2ccccc2F)ccc2cccnc12 (configuration not stated),i,i,.,.,.
CC(NC(=O)CCc1ccccc1)c1cc2c(cc1Cl)OCCO2 (configuration not stated),?,21µM*,-24%,?,18%
CCOC(=O)Nc1ccc2nc(Sc3ccc(Cl)cc3)sc2c1,i,i,-20%,?,16µM*
O=[N+]([O-])c1ccc(-c2c(O)c3ccccc3c3nc4ccccc4nc23)cc1,i,i,23µM*,17%,10%
SMILES,KB-3-1 cytotox,KB-V1 cytotox,ELG1 DNA repair,MCF10A rereplic,SW480 rereplic
COCCN1C(=O)CCC1(C)C(=O)NC(C)(C)C (configuration not stated),i,i,.,.,.
Cc1csc(NC(=O)c2ccc(S(=O)(=O)N(C)c3ccccc3)cc2)n1,?,i,23µM*,?,5%
COc1ccc(OC)c(NC(=O)CN(c2ccc(C(C)C)cc2)S(=O)(=O)c2c(C)noc2C)c1,?,i,8.2µM*,12%,2%
CC(C)Cn1nc(C(=O)Nc2cccc(C(=O)NC3CC3)c2)c2ccccc2c1=O,i,i,16µM*,25%,-9%
COc1ccc(NC(=O)C2c3ccccc3OCC(=O)N2Cc2cccnc2)cc1 (configuration not stated),i,i,.,.,.
N#CC(C#N)=NNc1ccc(S(=O)(=O)N2CCCCC2)cc1,i,i,?,26µM*,-2%
C[C@H](CO)N1C[C@H](C)[C@@H](CN(C)Cc2ccccc2)Oc2c(NC(=O)Cc3ccccc3)cccc2C1=O,23µM*,?,?,?,-5%
N#Cc1cnc(SCC(=O)c2ccccc2)nc1N,i,i,-3%,?,-22%
Cc1ccc(N/N=C(\Cc2nc3ccccc3[nH]2)c2ccccc2)cc1,1.2µM*,3.7µM*,?,?,1.8µM*
COc1ccc(C(CC(=O)O)NC(=O)c2ccco2)cc1 (configuration not stated),i,i,6%,-179%[0.0737 µM],-3%
COc1ccc(C(=O)C(/C=N/O)=N/Nc2ccc(F)cc2)cc1,i,i,?,-10%,-4%
COCCOC(=O)C(C#N)c1nc2ccccc2nc1N1CCN(Cc2ccccc2)CC1 (configuration not stated),i,i,?,16%,15%
Cc1ccc(S(=O)(=O)/N=C2/C=C(Sc3ncn[nH]3)C(=O)c3ccccc32)c(C)c1,.,.,21µM*,.,.
CCc1ccccc1NC(=O)CN(C)Cc1nc(N)nc(Nc2ccccc2C)n1,i,3.3µM*,-4%,4%,6%
COc1cc(OC)cc(-c2noc([C@H]3C[C@H](O)[C@@H](CO)O3)n2)c1,i,i,.,.,.
Cc1cc(NC(=O)CSc2ccc3c(c2)OCCO3)no1,i,i,7%,-2%,-13%
